Records with an inconclusive call do not appear. Calls of active or inactive are those of the source.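 The calls were made as follows, unless noted: active = viability at or below 27.92% in each of two runs, the all-compound median minus 4 SD; inconclusive = no clear call, values can overlap the other calls; inactive = the rest.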

The nature of assay [1]: reducers of endogenous Her2 protein level, primary screen, SKBR3 breast tumor cells, AlphaScreen, ATP viability (AID 461;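 active = Her2 level under about 52% in both replicate screens, with viability over 70% of control, limit read from the data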;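 as to Her2 level: lower value means less Her2 protein in the cells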;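 as to viability: percent of carrier control wells set as 100% viability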). The note with it: 18-24 h, measured here: SKBR3 viability, ATP luminescence, at 10 µM.
The target in assay [2] is Receptor tyrosine-protein kinase erbB-2 (Homo sapiens) (UniProt P04626). The assay is described as above. Conditions: 18-24 h, at 10 µM, stronger effect = lower value.
Assay [3] can be described thus: SK-BR-3 cell growth inhibitors, pilot screen, 24 h, human (AID 572;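 active = viability at or below 10% of carrier control in both of two separate runs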;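 also: compound exposure lasted between 18 and 24 h rather than exactly 24 h; 100% = carrier-treated control wells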). Conditions: SK-BR-3 viability, CellTiter-Glo luminescence, at 10 µM, stronger effect = lower value. A general note: Cellular ATP, detected with luciferase, serves as a proxy for viable cell number.
The nature of assay [4]: HUVEC growth inhibition – cell-based, human, primary screen (AID 575;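 active = viability at or below 30% in both replicate assays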;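 also: 100% = median of untreated cell wells with 0.1% DMSO on each plate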). Conditions: HUVEC proliferation, CellTiter-Glo luminescence, 72 h; at 10 µM; stronger effect = lower value.
Assay [5] is described as follows: growth inhibitors of H69AR lung tumor, primary screen, human, duplicate replicates (AID 580;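 active = viability at or under a set limit in both replicates, limit being median viability minus 3 SD, cut at about 48% in these data, passing the limit was not always enough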;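 also: 100% = mean luminescence of untreated wells and 0% = no signal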). Conditions: H69AR lung tumor cells viability, ATP luminescence, 72 h; at 10 µM; stronger effect = lower value.
Assay [6] is described as follows: reversal of MRP1-mediated doxorubicin resistance, pilot screen, H69AR cells, doxorubicin co-treatment (AID 601;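 active = viability loss from added drug above about 55%, and viability with drug at most 40%, in both replicates, limit read from the data, passing the limit was not always enough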). The note with it: CellTiter-Glo, 72 h, at 10 µM; for differential viability (reversal): stronger effect = higher value.
Assay [7] in a line: 384-well plate pilot, post-Golgi transport modulator project, inhibition of yeast transport mutant growth (AID 636; in the data active = inhibition above about 31%). The note with it: absorbance 615 nm, about 18 h, stronger effect = higher value.
Assay [8] is described as follows: growth suppression of yeast trafficking mutant, preliminary HTS, modulators of trafficking downstream of Golgi apparatus project, 1536-format plate, OD 615 nm (AID 637; in the data active = inhibition above about 30%). The note with it: yeast transport mutant growth, absorbance 615 nm, 18 h; stronger effect = higher value.
Assay [9] can be described thus: OD615 S. cerevisiae growth inhibition, permissive medium, pilot counter-assay, permissive growth control for S. cerevisiae lifespan shortening project (AID 705;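 active = growth inhibition above 25% in both replicates, a cutoff set 3 SD above the mean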). Conditions: OD615, 24 h, at 10 µM, stronger effect = higher value.
A short description of assay [10]: Restrictive medium S. cerevisiae growth inhibition, OD615, pilot screen of yeast lifespan reduction project, restrictive growth control (AID 706;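 active = growth inhibition above a set limit, 3 SD over mean compound inhibition, in both replicates, cut at about 43% in these data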;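 also: modified DeaD lifespan yeast strain shifted to restrictive glucose medium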). The note with it: OD615, 48 h, at 10 µM, stronger effect = higher value.
Assay [11] can be described thus: viability gain of MRP-1-high H69AR cells under doxorubicin, pilot screen, MRP-1 activator project, CellTiter-Glo, duplicate (AID 807;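 active = viability increase at or above a cutoff of the median across tested compounds plus 3 SD, cut at about 8.5% in these data, passing the limit was not always enough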;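 also: compound pretreatment 18-22 h then 72 h combined with doxorubicin; 0% = doxorubicin alone and 100% = vehicle without doxorubicin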). The note with it: H69AR viability with doxorubicin, CellTiter-Glo luminescence; at 10 µM; stronger effect = higher value.
Assay [12] is described as follows: growth suppression of beta-catenin knockout HCT116, pilot screen, human colon tumor cells (AID 823;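 active = cell viability at or below a set limit in both duplicate runs, the limit being the all-compound median minus 4 SD, cut at about 23% in these data, passing the limit was not always enough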;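 also: 0% = wells killed by 20 µM Hyamine and 100% = untreated DMSO cell wells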). The note with it: CellTiter-Glo, 60 h, at 10 µM, stronger effect = lower value.
The nature of assay [13]: growth suppression of PTEN-deleted HCT116, pilot screen, cell-based, HCT116 clonal line, CellTiter-Glo (AID 824).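 Also: 0% = 20 µM Hyamine control and 100% = vehicle cell control.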 Conditions: 60 h, at 10 µM, stronger effect = lower value.
A short description of assay [14]: inhibitors of the yeast RAM network, pilot screen, dse1pr::URA3 reporter, 5-FOA selection (AID 869;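 active = inhibition over a set limit, the all-compound mean plus 3 SD, in both replicate runs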;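 also: 0% = DMSO wells with no growth and 100% = 10 µM 1-NA-PP1 with full growth; RAM network block rescues cells from 5-FOA so hits raise OD615 growth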). Conditions: S. cerevisiae dse1pr::URA3 5-FOA growth, OD615, 2 d; at 10 µM; stronger effect = higher value; strain carries analog-sensitive mutant Cbk1 kinase.
A short description of assay [15]: RAM signaling pathway blockade in yeast – S. cerevisiae, Pdr1DBD-CYC8 efflux-inhibited sensitized strain, primary screen (AID 1298;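 active = RAM network inhibition above 8.4% in each of two replicates, 3 SD over the compound average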;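 also: 0% = DMSO untreated cells without growth and 100% = 10 µM 1-NA-PP1 full growth; higher means more yeast growth rescued from 5-FOA killing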). The note with it: S. cerevisiae cbk1-as DSE1-URA3 strain, 5-FOA growth OD615, 2 d; at 50 µM; stronger effect = higher value.
Setting [16] is: H69AR cells + 2 uM doxorubicin, measured here: viability with 2 uM doxorubicin, stronger effect = lower value.
Setting [17] is: H69AR cells, compound alone cytotoxicity.

Chain of Receptor tyrosine-protein kinase erbB-2 (Homo sapiens) (P04626 whole entry, looked up): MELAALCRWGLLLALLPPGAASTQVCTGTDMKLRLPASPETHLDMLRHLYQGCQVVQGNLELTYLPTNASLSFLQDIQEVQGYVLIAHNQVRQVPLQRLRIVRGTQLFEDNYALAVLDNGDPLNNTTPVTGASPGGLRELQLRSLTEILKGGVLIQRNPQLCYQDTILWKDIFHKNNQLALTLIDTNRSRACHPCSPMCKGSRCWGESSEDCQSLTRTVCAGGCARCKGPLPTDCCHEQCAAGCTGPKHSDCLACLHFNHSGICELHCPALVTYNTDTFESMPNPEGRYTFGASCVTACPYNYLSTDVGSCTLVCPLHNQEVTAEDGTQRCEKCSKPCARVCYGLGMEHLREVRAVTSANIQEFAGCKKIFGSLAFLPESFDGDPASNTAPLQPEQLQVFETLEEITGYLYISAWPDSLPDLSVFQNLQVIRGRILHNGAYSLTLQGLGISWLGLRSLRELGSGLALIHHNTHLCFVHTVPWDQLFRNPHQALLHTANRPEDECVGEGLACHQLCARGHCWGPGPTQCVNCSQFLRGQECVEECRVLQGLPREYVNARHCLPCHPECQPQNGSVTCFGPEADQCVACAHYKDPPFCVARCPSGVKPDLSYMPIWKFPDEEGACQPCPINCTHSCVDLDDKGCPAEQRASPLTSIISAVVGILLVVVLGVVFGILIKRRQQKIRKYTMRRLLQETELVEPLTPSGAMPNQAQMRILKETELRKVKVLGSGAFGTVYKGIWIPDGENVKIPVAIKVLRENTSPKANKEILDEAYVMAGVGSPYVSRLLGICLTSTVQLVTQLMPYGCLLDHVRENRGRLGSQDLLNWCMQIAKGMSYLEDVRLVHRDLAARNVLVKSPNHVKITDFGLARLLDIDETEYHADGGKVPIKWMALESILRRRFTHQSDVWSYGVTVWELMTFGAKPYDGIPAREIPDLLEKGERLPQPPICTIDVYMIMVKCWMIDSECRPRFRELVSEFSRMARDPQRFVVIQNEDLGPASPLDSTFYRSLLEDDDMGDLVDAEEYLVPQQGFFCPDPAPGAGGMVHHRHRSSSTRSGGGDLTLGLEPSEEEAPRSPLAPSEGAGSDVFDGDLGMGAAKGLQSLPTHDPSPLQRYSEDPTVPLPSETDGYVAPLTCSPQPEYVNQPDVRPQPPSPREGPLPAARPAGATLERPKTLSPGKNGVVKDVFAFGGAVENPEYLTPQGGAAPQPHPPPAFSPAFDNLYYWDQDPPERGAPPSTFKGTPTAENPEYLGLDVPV

As usually defined, the viability is a read-out of living cells in per cent, often relative to untreated cells. The inhibition is the drop in the measured response relative to a control, in per cent. Consider `COc1ccccc1OCC(=O)N1CCN(c2ccccc2OC)CC1`, for which the viability in assay [1] is 93.5%; in [3], 93.5% (inactive); in [4], 111% (inactive); in assay [5] it was 104% (inactive); in [6] (setting [16]), 91.2%; in assay [6] (setting [17]), 104%. Also, the viability in [12] was 96.9% (inactive); in [13], 95% (inactive). Further, the Her2 level in [2] is 124% (inactive). In addition, the differential viability (reversal) in assay [6] (H69AR cells + 2 uM doxorubicin) is 13.2% (inactive). The inhibition was 3.78% (inactive) in assay [7], -2.7% (inactive) in [8] and 0.87% (inactive) in [14]. In addition, the growth inhibition was -3.77% (inactive) in assay [9] and -2.73% (inactive) in [10]. In assay [11], the viability increase was -2.73% (inactive). In assay [15], the RAM network inhibition is -1.28% (inactive).
`CC1(C)Oc2ccc3ccc(=O)oc3c2C(N2CCCCC2)C1O` (stereo not given): the viability is 103% in assay [1]; 103% (inactive) in assay [3]; 89.6% (inactive) in [4]; 92.6% (inactive) in assay [5]; 85.3% in assay [6] (setting [16]); 92.6% in assay [6] (setting [17]). Besides, the viability was 101% (inactive) in [12] and 98.2% (inactive) in assay [13]. In addition, the Her2 level in assay [2] is 94% (inactive). For the same compound, the differential viability (reversal) in assay [6] (H69AR cells + 2 uM doxorubicin) was 7.25% (inactive). For the same compound, the inhibition in [7] was -0.52% (inactive); in [8], -4.33% (inactive); in assay [14] it was 1.49% (inactive). The growth inhibition in assay [9] is -4.78% (inactive); in [10], -7.54% (inactive). In addition, in [11], the viability increase is -2.43% (inactive). The RAM network inhibition in assay [15] is 2.29% (inactive).
For the compound `CCc1ccccc1NC(=O)c1cnc2n(c1=O)CCS2`, the viability is 90.5% in [1]; 90.5% (inactive) in assay [3]; 95% (inactive) in assay [4]; 91.6% (inactive) in assay [5]; 88.1% in [6] (setting [16]); 91.6% in assay [6] (setting [17]). In addition, the viability is 90.9% (inactive) in assay [12] and 97% (inactive) in assay [13]. In assay [2], the Her2 level is 90% (inactive). Further, in [6] (H69AR cells + 2 uM doxorubicin), the differential viability (reversal) was 3.48% (inactive). The figures for the inhibition in assay [7], in [8] and in assay [14] were -1.33% (inactive), -4.26% (inactive) and 1.32% (inactive), respectively. For the same compound, the growth inhibition in [9] is -7.06% (inactive); in assay [10], 1.6% (inactive). Besides, in [11], the viability increase is 3.48% (inactive). In addition, the RAM network inhibition in [15] is 5.66% (inactive).
Regarding `O=C(NC1CCN(Cc2ccccc2)CC1)C1CCN(S(=O)(=O)c2cccc3cccnc23)CC1`, the viability was 96.5% in [1]; 96.5% (inactive) in [3]; 86.9% (inactive) in assay [4]; 102% (inactive) in [5]; 101% in assay [6] (setting [16]); 102% in assay [6] (setting [17]). Also, the viability in assay [12] was 88.3% (inactive); in [13], 96% (inactive). Moreover, in [2], the Her2 level was 97.5% (inactive). The differential viability (reversal) in assay [6] (H69AR cells + 2 uM doxorubicin) is 1.09% (inactive). In addition, the figures for the inhibition in assay [7], in assay [8] and in assay [14] were -0.13% (inactive), -2.62% (inactive) and -0.18% (inactive), respectively. For the same compound, the growth inhibition in assay [9] was 5.75% (inactive); in assay [10] it was 1.73% (inactive). For the same compound, in assay [11], the viability increase was 1.84% (inactive). Also, the RAM network inhibition in [15] was 1.59% (inactive).
As to `CCc1c(C)c2c(C)nn(-c3ccccc3)c2[nH]c1=O`, the viability in [1] was 83%; in assay [3], 83% (inactive); in assay [4], 68.9% (inactive); in assay [5], 90.1% (inactive); in assay [6] (setting [16]) it was 84.2%; in [6] (setting [17]), 90.1%. Also, the viability in [12] is 85.1% (inactive); in [13], 79% (inactive). Further, the Her2 level in assay [2] was 81.5% (inactive). In addition, the differential viability (reversal) in assay [6] (H69AR cells + 2 uM doxorubicin) was 5.91% (inactive). The inhibition in assay [7] is -0.65% (inactive); in assay [8], -1.31% (inactive); in [14] it was 1.53% (inactive). In addition, the results for the growth inhibition in assay [9] and in assay [10] were -3.86% (inactive) and 4.15% (inactive), respectively. Further, the viability increase in assay [11] was -2.75% (inactive). Further, the RAM network inhibition in [15] was 0.31% (inactive).
With `COc1ccc(NC(=O)CN(c2cc(C)cc(C)c2)S(=O)(=O)c2c(C)noc2C)cc1OC`, the viability in assay [1] was 89%; in assay [3], 89% (inactive); in assay [4], 110% (inactive); in [5], 88.2% (inactive); in assay [6] (setting [16]), 73.6%; in assay [6] (setting [17]), 88.2%. In addition, the viability is 89% (inactive) in assay [12] and 92.5% (inactive) in [13]. Besides, in assay [2], the Her2 level was 73% (inactive). The differential viability (reversal) in [6] (H69AR cells + 2 uM doxorubicin) was 14.6% (inactive). The inhibition in assay [7] is 0.26% (inactive); in [8], -1.67% (inactive); in assay [14], 3.25% (inactive). For the same compound, the growth inhibition in assay [9] was -9.49% (inactive); in assay [10], -4.85% (inactive). The viability increase in [11] is -2.49% (inactive). In addition, in assay [15], the RAM network inhibition is 5.58% (inactive).
As to `Cc1ccc(C)n1-n1c(C)nc2sc(-c3ccccc3)cc2c1=O`, the viability in assay [1] is 89%; in [3], 89% (inactive); in [4], 80.3% (inactive); in assay [5], 81.9% (inactive); in [6] (setting [16]), 90.8%; in [6] (setting [17]), 81.9%. For the same compound, the viability in assay [12] was 54.6% (inactive); in [13], 61% (inactive). In assay [2], the Her2 level was 106% (inactive). In addition, the differential viability (reversal) in [6] (H69AR cells + 2 uM doxorubicin) was -8.97% (inactive). Further, the inhibition in [7] is -0.38% (inactive); in assay [8], 2.67% (inactive); in assay [14] it was 0.52% (inactive). Further, the growth inhibition in [9] is -3.25% (inactive); in assay [10], -27.4% (inactive). The viability increase in assay [11] is 1.12% (inactive). Moreover, the RAM network inhibition in [15] is 9.68% (inactive).
With `CC1CCN(S(=O)(=O)c2cccc(C(=O)Nc3ccccn3)c2)CC1`, the viability in assay [1] was 86%; in assay [3], 86% (inactive); in assay [4], 86.7% (inactive); in assay [5] it was 94.3% (inactive); in assay [6] (setting [16]), 96.8%; in assay [6] (setting [17]), 94.3%. Also, the figures for the viability in [12] and in assay [13] were 93.9% (inactive) and 97.7% (inactive), respectively. The Her2 level in assay [2] was 104% (inactive). The differential viability (reversal) in assay [6] (H69AR cells + 2 uM doxorubicin) is -2.55% (inactive). Further, the inhibition in [7] was 4.1% (inactive); in assay [8] it was 1.83% (inactive); in assay [14], -0.08% (inactive). Also, the values for the growth inhibition in assay [9] and in assay [10] were 8.12% (inactive) and 3.79% (inactive), respectively. In [11], the viability increase is -1.96% (inactive). Besides, in assay [15], the RAM network inhibition is 4.54% (inactive).
Consider `COc1cc(/C=N/n2cnnc2)ccc1OCC(=O)N1CCOCC1`, for which the viability in [1] is 84%; in [3], 84% (inactive); in [4] it was 99.5% (inactive); in [5], 93% (inactive); in [6] (setting [16]), 99.6%; in [6] (setting [17]) it was 93%. Further, the values for the viability in assay [12] and in assay [13] were 104% (inactive) and 98.9% (inactive), respectively. Besides, in assay [2], the Her2 level is 93.5% (inactive). The differential viability (reversal) in assay [6] (H69AR cells + 2 uM doxorubicin) was -6.64% (inactive). Also, the results for the inhibition in assay [7], in assay [8] and in assay [14] were -0.9% (inactive), -1.17% (inactive) and 2.55% (inactive), respectively. Further, the growth inhibition in assay [9] is -6.31% (inactive); in assay [10], -6.25% (inactive). For the same compound, the viability increase in assay [11] is -2.75% (inactive). Also, in [15], the RAM network inhibition is 6.03% (inactive).
For `COc1ccc(S(=O)(=O)N2Cc3ccccc3CC2C(=O)Nc2ccc(O)cc2)cc1OC` (stereo not given), the viability in assay [1] is 91%; in assay [3], 91% (inactive); in [4], 76.3% (inactive); in assay [5] it was 77.4% (inactive); in assay [6] (setting [16]) it was 76.2%; in assay [6] (setting [17]), 77.4%. Besides, the viability in [12] is 96.6% (inactive); in assay [13], 87.5% (inactive). For the same compound, the Her2 level in [2] was 106% (inactive). In assay [6] (H69AR cells + 2 uM doxorubicin), the differential viability (reversal) is 1.23% (inactive). Further, the inhibition in assay [7] was -4.27% (inactive); in assay [8], -0.83% (inactive); in assay [14] it was 1.39% (inactive). Besides, the growth inhibition in [9] was -18.6% (inactive); in assay [10] it was -18.4% (inactive). The viability increase in assay [11] was -4.42% (inactive). The RAM network inhibition in assay [15] was 11.6% (inactive).

(Values after PubChem BioAssay.)
